Results on 31 compounds are retold here after PubChem BioAssay (EPA / NIEHS).

The subject of assay [1] is Thyroperoxidase (TPO), gene 54314. Kind of assay: CCTE_Simmons_AUR_rTPO: CCTE's Amplex UltraRed Assay for Thyroperoxidase (TPO) Inhibition, Simmons Lab (AID 2283662).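 On AC50: potency for loss of signal meaning inhibition of peroxidase activity.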 A digest of the protocol:
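Endpoint is decreased Amplex UltraRed fluorescence after a 30-min, 37C reaction of rat thyroid microsomes with 300 uM H2O2. Eight test concentrations (5 nM–87.5 uM final) in 0.5% DMSO, three biological replicates each.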

Assay [2] in a line: CCTE_Simmons_CellTiterGLO_HEK293T: Viability Assessment in CCTE's Assays for Thyroperoxidase (TPO) Inhibition, Simmons Lab (AID 2283665).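 On AC50: cells exposed to compound for 24 h before readout; actives reduce ATP signal below DMSO vehicle meaning cytotoxicity.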 The method in brief: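 Cells were seeded overnight, then exposed to an eight-point series up to 87.5 uM final for 24 hours. CellTiter-Glo reagent was added and luminescence read after 20 min, giving ATP-based viability versus DMSO.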
Assay [3] is described as follows: Tanguay_ZF_120hpf_CFIN_legacy: (Legacy) Oregon State University Tanguay Lab 120 Hour Post-fertilization zebrafish Assay for Caudal Fin Malformation (AID 2283649). A digest of the protocol: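 Dechorionated Tropical 5D wild-type embryos, one per well from 6 hpf, static exposure to 120 hpf at 28C in 0.64% DMSO. Caudal fin malformation scored by brightfield as present/absent; not scored in dead embryos.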

The nature of assay [4]: Tanguay_ZF_120hpf_PIG_legacy: (Legacy) Oregon State University Tanguay Lab 120 Hour Post-fertilization zebrafish Assay for Pigmentation Malformation (AID 2283650). The method in brief:
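Pigment malformation recorded as a binary call at 120 hpf in zebrafish (Tropical 5D) exposed singly from 6 hpf after pronase dechorionation. Static, sealed, 28C exposure, 0.64% DMSO; mortality excludes scoring; positive-direction fit against DMSO.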

A short description of assay [5]: Tanguay_ZF_120hpf_SWIM_legacy: (Legacy) Oregon State University Tanguay Lab 120 Hour Post-fertilization zebrafish Assay for Swim Bladder Malformation (AID 2283654).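 Further: swim bladder malformation in each larva scored yes or no under brightfield.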 How it is done:
Tanguay_ZF_120hpf_legacy is a whole embryo, multiplexed endpoint assay using zebrafish larvae exposed for 120 hours post fertilization on a 96-well plate.Tanguay_ZF_120hpf_SWIM_legacy is one of one assay component(s) measured or calculated from the Tanguay_ZF_120hpf_legacy assay. It is designed to make measurements of zebrafish development as detected with brightfield microscopy of developing zebrafish embryos.Data from the assay component Tanguay_ZF_120hpf_SWIM_legacy was analyzed into 1 assay endpoints. This assay endpoint, Tanguay_ZF_120hpf_SWIM_legacy, was analyzed in the positive analysis fitting direction relative to DMSO as the negative control and baseline of activity. […]
Zebrafish husbandry: Tropical 5D wild-type adult zebrafish were housed in at an approximate density of 1000 per 100 gallon tank at the Sinnhuber Aquatic Research Laboratory, Oregon State University, Corvallis, OR. […] At 24 hpf, embryos were assessed for photomotor response using a custom photomotor response analysis tool (PRAT) and for developmental toxicity endpoints (MO24: mortality at 24 hpf, DP: developmental progression, SM: spontaneous movement, and NC: notochord distortion). At 120 hpf, locomotor activity was measured using Viewpoint Zebralab and assessed for 18 endpoints. […] If mortality occurred for an embryo (at either 24 or 120 hpf), the non-mortality endpoints were not measured.

The nature of assay [6]: Tanguay_ZF_120hpf_TRUN_legacy: (Legacy) Oregon State University Tanguay Lab 120 Hour Post-fertilization zebrafish Assay for Truncated Body (AID 2283655). The method in brief:
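Dechorionated Tropical 5D wild-type embryos placed singly from 6 hpf and statically exposed to 120 hpf at 28C, final DMSO 0.64%. Truncated body scored as present/absent by brightfield; not scored in dead embryos.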

The nature of assay [7]: Tanguay_ZF_120hpf_NC_legacy: (Legacy) Oregon State University Tanguay Lab 120 Hour Post-fertilization zebrafish Assay for Notochord and Tail Malformation (AID 2283656). The method in brief:
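Binary scoring of notochord distortion by brightfield microscopy; embryos dying were not scored. Wild-type Tropical 5D embryos, chorion removed, exposed singly and statically from 6 to 120 hpf, 28C, sealed, 0.64% DMSO.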

Assay [8] is described as follows: Tanguay_ZF_120hpf_TR_legacy: (Legacy) Oregon State University Tanguay Lab 120 Hour Post-fertilization zebrafish Assay for Touch Response (AID 2283667). The method in brief: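 Binary touch-response endpoint in larvae at 120 hpf after static waterborne exposure from embryo stage (28°C, 0.64% DMSO vehicle, 5 uM trimethyltin chloride as positive control); embryos dead at 24 or 120 hpf excluded; fitted as gain versus DMSO.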

A short description of assay [9]: STM_H9_OrnithineISnorm_perc: Stemina devTOX quickPredict H9 human embryonic stem cell (hESC)-based Assay for Ornithine (ORN) Metabolite Biomarker, Normalized (AID 2283712; active means hit-call score of the fitted dose curve at least 0.9, where 1 is the maximum; inactive means score below 0.9;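 further: ornithine released into spent medium during last day measured by mass spectrometry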). The method in brief: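 Ornithine secreted by H9 hESCs after 72h compound treatment (daily media/compound renewal) was quantified in final-day media by UPLC-HRMS. Values are isotope-standard-normalized, expressed relative to 0.1% DMSO, fitted in positive direction.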

Assay [10] can be described thus: STM_H9_CystineISnorm_perc: Stemina devTOX quickPredict H9 human embryonic stem cell (hESC)-based Assay for Cystine (CYSS) Metabolite Biomarker, Normalized (AID 2283713; active means hit-call score of the fitted dose curve at least 0.9, where 1 is the maximum; inactive means score below 0.9). The method in brief: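 Cells are held undifferentiated and treated for 72h, receiving fresh medium with compound every 24h. Cystine secreted during the final day is quantified by UPLC-HRMS against a labeled spike-in, then expressed relative to the DMSO vehicle median.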

“And” between values parts separate entries of the source, which are not always exact repeats. Equal entries are not always repeated. Results filed as inconclusive are left out. The source made the active and inactive calls. How the source made its calls, unless noted: active means hit-call score of the fitted dose curve at least 0.9, where 1 is the maximum; inconclusive means response in the unintended direction; inactive means score below 0.9.

Take `Cc1ccc(S(=O)(=O)Oc2ccc(N=Nc3ccc(-c4ccc(N=Nc5c(O)ccc6cc(S(=O)(=O)O)cc(S(=O)(=O)O)c56)c(C)c4)cc3C)cc2)cc1`: the values for the AC50 in assay [1] and in assay [2] were 18.2 µM (active) and 18.3 µM (active), respectively.
Turning to `C=C1CC[C@H](O)C/C1=C/C=C1\CCC[C@]2(C)[C@@H]([C@H](C)/C=C/[C@H](C)C(C)C)CC[C@@H]12`, the AC50 is 41.3 µM (active) in assay [1] and 78.7 µM (active) in [2].
On to `Cc1cc(C)nc(NS(=O)(=O)c2ccc(N)cc2)n1`, for which the AC50 in assay [1] was 14.3 µM (active).
In the case of `COc1ccccc1N=Nc1c(S(=O)(=O)O)cc2cc(S(=O)(=O)O)cc(NC(C)=O)c2c1O`, the AC50 in assay [1] was 34.8 µM (active); in assay [2], 12.2 µM (active).
Consider `CCc1cc(Cc2cc(CC)cc(C(C)(C)C)c2O)c(O)c(C(C)(C)C)c1`, for which the values for the AC50 in [1] and in assay [2] were 1.8 µM (active) and 11.1 µM (active), respectively.
For the compound `O=C(O)CCCCCCCCC(=O)O`, the result in assay [1] and in assay [2] was inactive.
As for `CS(=O)(=O)OCCCCOS(C)(=O)=O`, the compound was called inactive in assay [3], in assay [4], in [5], in assay [6], in [2] and in assay [8]. The AC50 in [7] is 47.1 µM (active); in [1], 30.6 µM (active); in assay [9] it was 36.3 µM (active); in assay [10], 5.25 µM (active).
`Oc1ccc2cc(SSc3ccc4cc(O)ccc4c3)ccc2c1`: the AC50 in assay [1] is 2.45 µM (active); in [2], 74.3 µM (active).
On to `CC(C)CCCCCCCCCCCCCCC(=O)O`, for which, in assay [1], the AC50 is 43.8 µM (active).
In the case of `CC(CN=Cc1ccccc1O)N=Cc1ccccc1O` (configuration not stated), the AC50 in assay [1] is 26 µM (active).
With `[O-]n1ccccc1=S.[O-]n1ccccc1=S.[Zn+2]`, the AC50 is 3.72 µM (active) in assay [1] and 2.57 µM (active) in assay [2].
Turning to `CSCCC=O`, the AC50 in [1] is 43.8 µM (active).
`O=c1c(O)c(-c2ccc(O)cc2)oc2cc(O)cc(O)c12`: the AC50 in assay [1] was 0.0805 µM (active). For the same compound, the compound was called inactive in assay [2].
In the case of `O=C(Nc1ccc2c(O)c(N=Nc3ccc(N=Nc4ccc(S(=O)(=O)O)cc4)cc3)c(S(=O)(=O)O)cc2c1)c1ccccc1`, the AC50 was 32.7 µM (active) in assay [1] and 14.4 µM (active) in assay [2].
For `CCOc1ccccc1O`, the AC50 in assay [1] is 19.1 µM (active).
On to `CCOC(=O)c1ccc(N)cc1`, for which the AC50 in assay [1] is 22.2 µM (active); in assay [2], 21.1 µM (active).
Consider `O=C(O)c1ccc(O)cc1`, for which the AC50 in assay [1] was 35.3 µM (active). The outcome in [2] was inactive.
Turning to `CCCCCCCCC=CCCCCCCCC1=NCCN1CCO`, the AC50 in assay [1] is 37.9 µM (active) and 8.64 µM (active); in assay [2], 14 µM (active) and 13.8 µM (active).
Take `CCOc1ccc(N=Nc2ccc(C=Cc3ccc(N=Nc4ccc(OCC)cc4)cc3S(=O)(=O)O)c(S(=O)(=O)O)c2)cc1`: the AC50 was 30.2 µM (active) in assay [1] and 89.1 µM (active) in [2].
The corresponding values for `COc1ccc(N=Nc2cc(C)c(N=Nc3ccc(S(=O)(=O)O)cc3)cc2OC)cc1` are 53.9 µM (active) and 77.9 µM (active).
For `CN(C)c1cccc(O)c1`, the half-maximal activity concentration (AC50) in assay [1] was 1.34 µM (active). Moreover, the compound was called inactive in assay [2].
In the case of `Nc1ccc2cc(S(=O)(=O)O)cc(O)c2c1N=Nc1ccccc1C(F)(F)F`, the AC50 in assay [1] is 20.2 µM (active); in assay [2] it was 31.1 µM (active).
In the case of `CCc1cc(C(C)(C)C)c(O)c(C(C)(C)C)c1`, the AC50 in assay [1] is 4.83 µM (active); in assay [2], 24.3 µM (active).
Take `CCc1ccc(O)cc1`: the outcome in assay [1] was inactive.
As to `O=C1OC[C@H](Cc2cccc(O)c2)[C@H]1Cc1cccc(O)c1`, the AC50 in assay [1] was 7.74 µM (active).
Consider `CCCCCCCCCCCCCCN(CCO)CCO`, for which the AC50 was 44.8 µM (active) in assay [1] and 21.4 µM (active) in [2].
For `CCCCCC(C=O)=Cc1ccccc1`, the AC50 in [1] was 19.4 µM (active); in assay [2] it was 88.1 µM (active).
Take `CCCCCCCCc1ccc(S(=O)(=O)O)cc1`: the AC50 in assay [1] was 43.8 µM (active); in assay [2], 83.5 µM (active).
Take `Cc1cc(S(=O)(=O)O)ccc1N=Nc1c(O)ccc2ccccc12`: the AC50 in [1] was 35 µM (active); in [2], 24 µM (active).
With `CCCCC(CC)COC(=O)c1ccc(O)cc1` (configuration not stated), the AC50 was 44.7 µM (active) in assay [1] and 24.7 µM (active) in assay [2].
Consider `CC(C)NCC(O)COc1ccc(CC(N)=O)cc1` (configuration not stated), for which, in assay [1], the call was inactive.

The AC50 is the midpoint of the concentration-response curve, whichever way the signal moves.
